Assay [1] can be described thus: qHTS assay to identify small molecule agonists of the sonic hedgehog signaling (Shh) pathway (AID 1259368).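 Further: NIH/3T3-derived 3T3Gli1-Luc cells carrying a stable Gli1-driven firefly luciferase reporter; series mostly up to about 92 µM; nearly all actives have a fitted effect of over 15% in size.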 An outline of the steps: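 Hedgehog pathway agonism scored by increased firefly luciferase luminescence in 3T3Gli1-Luc cells treated 24 hr at 37 C; detection used a 30 min room-temperature reagent incubation.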
For orientation: qHTS replaces the single test concentration by a dilution series.

Assay [2] is described as follows: qHTS assay to identify small molecule antagonists of the sonic hedgehog signaling (Shh) pathway (AID 1259369). Further: nearly all actives have a fitted effect of over 45% in size. Further: potency means the concentration at half of the fitted maximal effect. An outline of the steps:
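NIH/3T3 stable Gli1-Luc clone, 2,000 cells/well, 4hr settle; cpd + conditioned medium 24hr; Luc reagent 30min RT; luminescence.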

The target in assay [3] is Estrogen receptor beta (Homo sapiens) (UniProt Q92731). Briefly: qHTS assay to identify small molecule agonists of the estrogen receptor beta (ER-beta) signaling pathway (AID 1259377; active means well fitted activation curve with a large enough effect in the signal ratio in the repeat runs, not every such curve was filed as active; the % refers to the signal ratio; further: potency means the concentration at half of the fitted maximal effect). An outline of the steps:
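Beta-lactamase reporter readout: fluorescence of LiveBLAzer B/G FRET substrate after 2 h at room temperature, following 16 h compound treatment of ER-beta-UAS-bla HEK293T cells at 37C in 2% charcoal-stripped FBS medium.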

Assay [4] in a line: qHTS assay to identify small molecule agonists of the androgen receptor (AR) signaling pathway in the presence of an antagonist - cell viability counter screen (AID 1259379; active means well fitted curve in the direction sought with a large enough effect in the repeat runs; an effect the other way counts as inactive or inconclusive; further: nearly all actives have a fitted effect of over 25% in size; further: potency means the concentration at half of the fitted maximal effect). The method in brief:
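MDA-kb2 viability measured by CellTiter-Fluor fluorescence in the same wells as the luciferase signal; nilutamide 3.0uM final; 15-point compound titration; 16 hr at 37C.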

The nature of assay [5]: qHTS assay to identify small molecule agonists of the estrogen receptor beta (ER-beta) signaling pathway - cell viability counter screen (AID 1259380; active means well fitted curve in the direction sought with a large enough effect in the repeat runs; an effect the other way counts as inactive or inconclusive; further: nearly all actives have a fitted effect of over 30% in size; further: potency means the concentration at half of the fitted maximal effect). The method in brief:
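Measured: luminescence from CellTiter-Glo after 30 min at room temperature, added to wells already read for the LiveBLAzer FRET reporter (2 hr substrate); ER-beta-UAS-bla HEK293T cells had 16 hr compound treatment at 37C, 5% CO2.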

Assay [6] concerns the target Estrogen receptor (Homo sapiens) (UniProt P03372). Briefly: qHTS assay to identify small molecule agonists of the estrogen receptor alpha (ER-alpha) signaling pathway in the presence of an antagonist (AID 1259383). Further: nearly all actives have a fitted effect of over 15% in size. Further: potency means the concentration at half of the fitted maximal effect. On activation: top concentration of the series differs between compounds. The method in brief:
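Quantitative HTS confirmation: compounds titrated at 15 concentrations onto estrogen-deprived VM7Luc4E2 cells carrying a four-ERE luciferase construct, with ICI-182,780 present at 10.0nM final. Signal is luminescence after 22hr exposure.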

The nature of assay [7]: qHTS assay to identify small molecule agonists or antagonists of the thyroid stimulating hormone receptor (TSHR) signaling pathway - wild type cell line counter screen (AID 1259384). An outline of the steps: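 Wild-type Hek293 cells, 800/well, 18 h at 37C, then compound with Ro20-1724 for 30 min RT. cAMP by HTRF (cAMP-d2/anti-cAMP cryptate), 1 h RT, fluorescence read. 15 concentrations, triplicates.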

Assay [8] concerns the target Thyrotropin receptor (Homo sapiens) (UniProt P16473). As to the kind of experiment: qHTS assay to identify small molecule antagonists of the thyroid stimulating hormone receptor (TSHR) signaling pathway (AID 1259385). Further: nearly all actives have a fitted effect of over 20% in size. An outline of the steps: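 TSHR-HEK293 cells (800/well) plated 18 h, then compounds with Ro20-1724 and TSH at 1.5 ng/mL final, 30 min at room temperature. cAMP quantified by HTRF (cAMP-d2/anti-cAMP-cryptate, 1 h); 15 concentrations in triplicate.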

Assay [9] in a line: qHTS assay to identify small molecule agonists of the estrogen receptor alpha (ER-alpha) signaling pathway in the presence of an antagonist - cell viability counter screen (AID 1259386; active means well fitted curve in the direction sought with a large enough effect in the repeat runs; an effect the other way counts as inactive or inconclusive;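 further: cells exposed to compounds for 22 h at 37 °C before the viability read; nearly all actives have a fitted effect of over 30% in size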; further: potency means the concentration at half of the fitted maximal effect). The method in brief:
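The test measures whether compounds kill ER-alpha reporter cells (VM7Luc4E2) under antagonist co-treatment (ICI-182,780, 10.0nM). Fluorescence from CellTiter-Fluor is read after a 22hr exposure.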

The target of assay [10] is Progesterone receptor (Homo sapiens) (UniProt P06401). Briefly: qHTS assay to identify small molecule agonists of the progesterone receptor (PR) signaling pathway (AID 1346784). Further: nearly all actives have a fitted effect of over 30% in size. The method in brief: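 HEK 293T PR-UAS-bla reporter cells, 2% charcoal-stripped FBS; 6 hr settle at 37C/5% CO2, compound (DMSO) 16 hr, LiveBLAzer B/G FRET substrate 2 hr RT, fluorescence intensity read.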
Sequence of Progesterone receptor (Homo sapiens) (P06401 whole entry, looked up): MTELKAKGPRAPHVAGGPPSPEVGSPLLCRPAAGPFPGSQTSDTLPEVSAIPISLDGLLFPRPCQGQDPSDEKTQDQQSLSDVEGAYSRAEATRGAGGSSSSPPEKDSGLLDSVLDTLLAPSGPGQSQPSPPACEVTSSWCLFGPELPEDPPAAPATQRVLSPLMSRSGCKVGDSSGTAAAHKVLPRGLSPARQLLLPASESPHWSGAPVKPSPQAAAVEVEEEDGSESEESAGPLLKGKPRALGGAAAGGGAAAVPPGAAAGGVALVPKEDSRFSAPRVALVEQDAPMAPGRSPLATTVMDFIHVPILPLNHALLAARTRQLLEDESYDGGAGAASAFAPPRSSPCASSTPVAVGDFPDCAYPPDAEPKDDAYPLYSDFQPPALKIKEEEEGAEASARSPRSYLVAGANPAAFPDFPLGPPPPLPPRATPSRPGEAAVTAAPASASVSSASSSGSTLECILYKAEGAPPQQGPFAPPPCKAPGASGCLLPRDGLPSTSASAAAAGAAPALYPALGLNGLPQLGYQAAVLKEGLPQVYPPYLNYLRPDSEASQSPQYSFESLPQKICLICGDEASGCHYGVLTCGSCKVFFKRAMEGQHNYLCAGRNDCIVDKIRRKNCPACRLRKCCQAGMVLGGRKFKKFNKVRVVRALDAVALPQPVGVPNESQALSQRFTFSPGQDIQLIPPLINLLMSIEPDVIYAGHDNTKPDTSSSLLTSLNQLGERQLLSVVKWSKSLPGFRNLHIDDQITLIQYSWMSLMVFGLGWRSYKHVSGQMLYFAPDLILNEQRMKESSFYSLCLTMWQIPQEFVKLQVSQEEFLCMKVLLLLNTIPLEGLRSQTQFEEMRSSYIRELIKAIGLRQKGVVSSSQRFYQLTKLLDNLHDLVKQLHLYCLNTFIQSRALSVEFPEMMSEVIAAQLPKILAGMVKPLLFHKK

The target is the same in assay [11]. As to the kind of experiment: qHTS assay to identify small molecule antagonists of the progesterone receptor (PR) signaling pathway (AID 1346795; active means well fitted inhibition curve with a large enough effect in the signal ratio in the repeat runs, not every such curve was filed as active; the % refers to the signal ratio; further: potency means the concentration at half of the fitted maximal effect). The method in brief:
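Beta-lactamase reporter, HEK293T PR-UAS-bla line; 2% charcoal-stripped FBS; 6 hr pre-incubation, 37C/5% CO2. Compound + R5020 1 nM final, 16 hr. LiveBLAzer B/G FRET substrate, 2 hr RT; fluorescence intensity read.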

Assay [12] in a line: qHTS assay to identify small molecule antagonists of the progesterone receptor (PR) signaling pathway - cell viability counter screen (AID 1346798; active means well fitted curve in the direction sought with a large enough effect in the repeat runs; an effect the other way counts as inactive or inconclusive; further: nearly all actives have a fitted effect of over 50% in size; further: potency means the concentration at half of the fitted maximal effect). An outline of the steps: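 Luminescence readout (CellTiter-Glo, 30 min, RT) of viability in PR-UAS-bla HEK293T cells exposed to compound and R5020 agonist for 16 hr at 37C, 5% CO2; run in the same wells as the beta-lactamase reporter read.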

Assay [13] is described as follows: qHTS assay to identify small molecule agonists of the progesterone receptor (PR) signaling pathway - cell viability counter screen (AID 1346799). Further: nearly all actives have a fitted effect of over 45% in size. Further: potency means the concentration at half of the fitted maximal effect. The method in brief:
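HEK293T PR-UAS-bla, 3,000 cells/well, 2% charcoal-stripped FBS; 6 h settle, compound 16 h at 37C/5% CO2; LiveBLAzer 2 h RT, then CellTiter-Glo 30 min RT, luminescence read.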

Assay [14] is described as follows: qHTS assay to identify small molecule antagonists of the TGF-beta/Smad signaling pathway - cell viability counter screen (AID 1346824; active means well fitted curve in the direction sought with a large enough effect in the repeat runs; an effect the other way counts as inactive or inconclusive; further: nearly all actives have a fitted effect of over 50% in size; further: potency means the concentration at half of the fitted maximal effect). The method in brief: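 SBE-bla HEK 293T cells, incubated overnight, then compound plus 0.25 ng/mL TGF-beta1 (stock added) for 5 hr at 37 C. Viability was read in the same wells by CellTiter-Glo luminescence after 30 min at room temperature.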

Assay [15] in a line: qHTS assay to identify small molecule agonists of the TGF-beta/Smad signaling pathway - cell viability counter screen (AID 1346829; active means well fitted curve in the direction sought with a large enough effect in the repeat runs; an effect the other way counts as inactive or inconclusive; further: nearly all actives have a fitted effect of over 45% in size; further: potency means the concentration at half of the fitted maximal effect). The method in brief: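 HEK 293T SBE-bla line, 5 hr compound exposure at 37 C, multiplexed CellTiter-Glo viability read by luminescence.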
Assay [16] is described as follows: qHTS assay to identify small molecule agonists of the TGF-beta/Smad signaling pathway (AID 1346859; active means well fitted activation curve with a large enough effect in the signal ratio in the repeat runs, not every such curve was filed as active; the % refers to the signal ratio; further: series mostly up to about 77 µM). The method in brief: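 Read-out: fluorescence at 460 and 530 nm (405 nm excitation) after a 2 hr room-temperature incubation with beta-lactamase FRET substrate. SBE-bla HEK 293T cells had been treated with test compounds for 5 hr at 37 C.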
For assay [17], the target named is Thyrotropin-releasing hormone receptor (Homo sapiens) (UniProt P34981). As to the kind of experiment: qHTS assay to identify small molecule antagonists of the thyrotropin-releasing hormone receptor (TRHR) signaling pathway (AID 1346877; active means well fitted inhibition curve with a large enough effect in the repeat runs, not every such curve was filed as active; further: series mostly up to about 51 µM). An outline of the steps:
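Overnight-plated (18 h, 37 °C) HEK293 cells expressing TRHR were dye-loaded 2 h, treated with compound, then stimulated with TRH at 1 nM final. Fluorescence intensity was captured every second for 3 min.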

The target in assay [18] is Androgen receptor (Homo sapiens) (UniProt P10275). Briefly: qHTS assay to identify small molecule agonists of the androgen receptor (AR) signaling pathway in the presence of an antagonist (AID 1259381). Further: nearly all actives have a fitted effect of over 15% in size. An outline of the steps: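 Luminescent ONE-Glo read, 30min at room temperature, follows 16hr compound exposure (15 concentrations) of MDA-kb2 cells at 37C, 0% CO2, with nilutamide added at 3.0uM final.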
Sequence of Androgen receptor (Homo sapiens) (P10275 whole entry, looked up): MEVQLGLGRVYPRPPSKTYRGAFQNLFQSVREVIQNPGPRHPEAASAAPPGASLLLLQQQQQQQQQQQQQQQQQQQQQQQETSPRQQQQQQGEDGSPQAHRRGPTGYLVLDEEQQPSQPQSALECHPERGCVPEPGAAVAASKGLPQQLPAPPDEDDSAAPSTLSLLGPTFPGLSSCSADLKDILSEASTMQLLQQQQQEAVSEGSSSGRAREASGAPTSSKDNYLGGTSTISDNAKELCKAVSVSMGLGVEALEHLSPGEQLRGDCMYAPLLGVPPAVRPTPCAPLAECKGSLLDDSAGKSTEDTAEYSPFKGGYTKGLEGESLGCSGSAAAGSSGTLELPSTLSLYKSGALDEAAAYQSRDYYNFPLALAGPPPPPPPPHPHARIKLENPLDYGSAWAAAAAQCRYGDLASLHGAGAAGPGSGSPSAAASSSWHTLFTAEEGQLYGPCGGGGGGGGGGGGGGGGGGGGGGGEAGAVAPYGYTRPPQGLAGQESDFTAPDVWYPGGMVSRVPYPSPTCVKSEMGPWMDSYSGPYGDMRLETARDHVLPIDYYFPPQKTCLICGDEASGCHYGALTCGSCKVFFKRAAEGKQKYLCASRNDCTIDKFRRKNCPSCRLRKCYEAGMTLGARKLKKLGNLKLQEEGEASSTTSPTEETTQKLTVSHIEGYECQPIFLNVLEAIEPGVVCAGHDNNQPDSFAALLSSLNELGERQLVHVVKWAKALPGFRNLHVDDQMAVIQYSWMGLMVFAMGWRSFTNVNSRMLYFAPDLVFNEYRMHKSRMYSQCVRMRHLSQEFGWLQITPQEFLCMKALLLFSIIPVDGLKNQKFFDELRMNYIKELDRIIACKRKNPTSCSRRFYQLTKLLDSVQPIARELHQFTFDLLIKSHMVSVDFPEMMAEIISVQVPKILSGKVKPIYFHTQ

A short description of assay [19]: qHTS assay to identify small molecule antagonists of the estrogen receptor beta (ER-beta) signaling pathway - cell viability counter screen (AID 1259382; active means well fitted curve in the direction sought with a large enough effect in the repeat runs; an effect the other way counts as inactive or inconclusive; further: nearly all actives have a fitted effect of over 55% in size; further: potency means the concentration at half of the fitted maximal effect). The method in brief:
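Readout: luminescence, CellTiter-Glo, same wells as bla assay. System: ER-beta-UAS-bla GripTite HEK293T, 2% charcoal-stripped FBS. Exposure: compounds plus 1nM 17-beta-estradiol, 16 hr, 37C.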

In assay [20] the target is Estrogen receptor beta (Homo sapiens) (UniProt Q92731). As to the kind of experiment: qHTS assay to identify small molecule antagonists of the estrogen receptor beta (ER-beta) signaling pathway (AID 1259378; active means well fitted inhibition curve with a large enough effect in the signal ratio in the repeat runs, not every such curve was filed as active; the % refers to the signal ratio). An outline of the steps: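 ER-beta-UAS-bla HEK293T cells in 2% charcoal-stripped FBS medium treated with compound plus 1nM final 17-beta-estradiol for 16 hr at 37C. Beta-lactamase reporter read by FRET substrate fluorescence after 2 hours at room temperature.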
Sequence of Estrogen receptor beta (Homo sapiens) (Q92731 whole entry, looked up): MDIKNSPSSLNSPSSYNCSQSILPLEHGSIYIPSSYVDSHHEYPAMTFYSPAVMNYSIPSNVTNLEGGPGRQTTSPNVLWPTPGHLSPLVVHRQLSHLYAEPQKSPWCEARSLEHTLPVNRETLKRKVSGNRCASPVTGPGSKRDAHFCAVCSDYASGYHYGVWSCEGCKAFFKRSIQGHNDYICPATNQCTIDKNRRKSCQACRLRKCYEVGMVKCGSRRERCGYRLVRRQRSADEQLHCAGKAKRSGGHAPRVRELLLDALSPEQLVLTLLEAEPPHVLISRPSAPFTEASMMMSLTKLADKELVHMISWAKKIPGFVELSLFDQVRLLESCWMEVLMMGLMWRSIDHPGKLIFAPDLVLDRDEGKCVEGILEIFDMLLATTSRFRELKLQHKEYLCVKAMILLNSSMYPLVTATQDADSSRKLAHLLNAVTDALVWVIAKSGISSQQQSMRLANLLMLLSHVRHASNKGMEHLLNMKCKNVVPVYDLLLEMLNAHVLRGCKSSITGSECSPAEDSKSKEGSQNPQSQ

“And” between values parts separate entries of the source, which are not always exact repeats. Identical values can stand only once. Results filed as inconclusive are left out. The source holds several records for some structures; these can differ, active in one and inactive in another. The source made the active and inactive calls. Unless noted, the call rests on the fitted dose curve.

Sequence of Thyrotropin-releasing hormone receptor (Homo sapiens) (P34981 whole entry, looked up): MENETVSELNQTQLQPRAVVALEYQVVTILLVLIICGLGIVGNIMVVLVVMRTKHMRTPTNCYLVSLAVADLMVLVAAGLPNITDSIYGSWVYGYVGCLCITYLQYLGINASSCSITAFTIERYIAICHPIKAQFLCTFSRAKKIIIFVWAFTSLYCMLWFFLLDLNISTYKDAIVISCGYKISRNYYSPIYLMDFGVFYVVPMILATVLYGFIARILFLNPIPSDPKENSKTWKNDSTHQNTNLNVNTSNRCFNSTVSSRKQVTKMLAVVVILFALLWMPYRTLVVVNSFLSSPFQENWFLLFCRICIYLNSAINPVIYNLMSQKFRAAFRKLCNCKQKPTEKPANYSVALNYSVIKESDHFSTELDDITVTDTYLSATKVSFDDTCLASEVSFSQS
Sequence of Estrogen receptor (Homo sapiens) (P03372 whole entry, looked up): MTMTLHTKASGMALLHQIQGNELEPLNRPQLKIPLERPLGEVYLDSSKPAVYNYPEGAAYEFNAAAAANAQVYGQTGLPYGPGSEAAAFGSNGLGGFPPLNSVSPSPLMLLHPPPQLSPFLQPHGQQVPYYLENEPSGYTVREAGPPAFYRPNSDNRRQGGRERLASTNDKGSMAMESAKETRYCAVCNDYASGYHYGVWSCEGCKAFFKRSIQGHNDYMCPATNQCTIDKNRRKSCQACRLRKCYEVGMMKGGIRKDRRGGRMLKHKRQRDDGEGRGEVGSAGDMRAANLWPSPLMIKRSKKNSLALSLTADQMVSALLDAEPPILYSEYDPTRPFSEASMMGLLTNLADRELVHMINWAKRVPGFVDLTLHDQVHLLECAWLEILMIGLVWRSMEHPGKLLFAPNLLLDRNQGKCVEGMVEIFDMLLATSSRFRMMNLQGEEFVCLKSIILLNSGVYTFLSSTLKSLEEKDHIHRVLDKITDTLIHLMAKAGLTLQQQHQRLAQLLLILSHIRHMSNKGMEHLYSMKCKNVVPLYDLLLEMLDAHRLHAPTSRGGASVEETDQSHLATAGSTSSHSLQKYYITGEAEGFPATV
Sequence of Thyrotropin receptor (Homo sapiens) (P16473 whole entry, looked up): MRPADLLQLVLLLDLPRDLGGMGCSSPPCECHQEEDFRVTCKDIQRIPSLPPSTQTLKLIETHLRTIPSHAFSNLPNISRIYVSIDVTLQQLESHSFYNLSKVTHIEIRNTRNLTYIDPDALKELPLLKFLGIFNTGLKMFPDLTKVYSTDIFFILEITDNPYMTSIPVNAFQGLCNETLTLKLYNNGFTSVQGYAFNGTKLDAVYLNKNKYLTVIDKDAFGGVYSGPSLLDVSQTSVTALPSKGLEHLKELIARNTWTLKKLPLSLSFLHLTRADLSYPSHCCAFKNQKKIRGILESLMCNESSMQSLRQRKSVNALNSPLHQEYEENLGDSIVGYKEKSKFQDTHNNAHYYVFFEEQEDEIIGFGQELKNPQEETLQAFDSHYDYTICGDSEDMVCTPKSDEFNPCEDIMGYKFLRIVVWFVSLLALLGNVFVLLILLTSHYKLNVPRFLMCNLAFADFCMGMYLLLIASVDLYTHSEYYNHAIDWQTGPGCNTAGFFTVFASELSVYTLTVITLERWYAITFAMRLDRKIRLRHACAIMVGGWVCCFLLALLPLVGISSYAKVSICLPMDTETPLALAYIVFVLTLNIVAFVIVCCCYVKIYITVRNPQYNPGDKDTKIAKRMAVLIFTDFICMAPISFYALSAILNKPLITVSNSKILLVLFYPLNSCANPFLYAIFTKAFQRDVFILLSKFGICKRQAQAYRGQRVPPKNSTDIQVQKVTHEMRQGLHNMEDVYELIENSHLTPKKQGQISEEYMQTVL

On to `NNC(N)=S`, for which the Potency entry in assay [1], in [3], in [4], in [6], in [9] and in assay [10] was “inactive” each time. Besides, the Potency entry in [14], in assay [15] and in assay [17] was “inactive” throughout. In addition, the Potency in [2] was 8.97 µM (active) and 12.2 µM (active); in assay [5], 31.8 µM (active); in assay [11] it was 11.3 µM (active) and 21.7 µM (active); in [12], 12.7 µM (active) and 24.3 µM (active); in assay [13], 43.3 µM (active). Further, the outcome in assay [7], in assay [8] and in assay [16] was inactive.

`C=C(C)[C@H]1Cc2c(ccc3c2O[C@@H]2COc4cc(OC)c(OC)cc4[C@@H]2C3=O)O1`: the Potency entry in [1], in assay [5], in assay [18], in assay [19], in assay [10] and in [15] was “inactive” throughout. Besides, the Potency entry in assay [17] was “inactive”. Moreover, the Potency in assay [2] was 19.6 nM (active) and 5.45 µM (active) and inactive; in assay [4] it was 55.2 nM (active) and 38.6 nM (active) and 47.3 nM (active); in assay [9] it was 2.77 µM (active) and 96.9 nM (active) and 188 nM (active); in assay [11] it was 19.6 µM (active) and 9.69 µM (active) and 11.9 µM (active). The result in [7], in assay [8] and in [16] was inactive.

As for `C=C(C)C(=O)OCC1CO1` (stereo not drawn), the Potency result in assay [1], in assay [2], in assay [3], in assay [4], in assay [19] and in assay [6] was “inactive” throughout. Also, the Potency entry in [9], in assay [11], in assay [12], in assay [13], in assay [14] and in [15] was “inactive” each time. For the same molecule, the Potency entry in assay [17] is “inactive”. Further, the molecule was classed as inactive in [7], in assay [8] and in [16].

Turning to `CC(C)C(=O)OCC(C)(C)C(OC(=O)C(C)C)C(C)C` (stereo not drawn), the Potency entry in assay [1], in assay [2], in assay [4], in assay [9], in [10] and in [11] was “inactive” each time. Further, the Potency result in [12], in assay [13], in assay [14], in assay [15] and in assay [17] was “inactive” throughout. For the same molecule, the Potency result in [3] was “inactive and 27.3 µM (active)”; in assay [6], “inactive and 27.3 µM (active)”. In addition, the outcome in assay [7], in [8] and in assay [16] was inactive.

Turning to `c1cc(OCC2CO2)ccc1Cc1ccc(OCC2CO2)cc1` (stereo not drawn), the Potency result in assay [1], in assay [4], in assay [18], in [6], in assay [9] and in [14] was “inactive” in each case. Besides, the Potency entry in assay [15] and in assay [17] was “inactive” throughout. The Potency in assay [2] was 19.4 µM (active) and 21.7 µM (active); in assay [5] it was 48.6 µM (active); in [19], 48.8 µM (active) and inactive. The outcome in assay [7], in assay [8] and in [16] was inactive.

As for `CCOP(=S)(OCC)O/N=C(\C#N)c1ccccc1`, the Potency result in assay [1], in assay [2], in assay [3], in [4], in assay [9] and in assay [12] was “inactive” in each case. The Potency entry in assay [13], in assay [14], in assay [15] and in assay [17] was “inactive” in each case. Besides, the call in [7], in [8] and in assay [16] was inactive. Moreover, the Potency in assay [11] was 13.3 µM (active).

As to `N[C@@H](Cc1ccc(N(CCCl)CCCl)cc1)C(=O)O`, the Potency result in assay [1], in assay [2], in assay [3], in [4], in assay [9] and in assay [10] was “inactive” each time. Moreover, the Potency entry in assay [11], in [12], in assay [13], in assay [14], in [15] and in assay [17] was “inactive” throughout. Besides, the molecule was classed as inactive in assay [7], in assay [8] and in assay [16].

Consider `CCCCNC(=O)n1c(NC(=O)OC)nc2ccccc21`, for which the Potency entry in [1], in assay [20], in assay [4], in [18], in assay [6] and in assay [9] was “inactive” in each case. Further, the Potency entry in assay [13], in [14], in [15] and in assay [17] was “inactive” in each case. Besides, the Potency in [2] was 30.5 µM (active) and inactive. In addition, the molecule was called inactive in [7], in assay [8] and in [16].

For `O=C(Nc1ccc(Br)cc1)c1cc(Br)cc(Br)c1O`, the Potency result in assay [1], in [3], in assay [13] and in assay [17] was “inactive” each time. The Potency is 13.7 µM (active) and 13.3 µM (active) in assay [2]; 21.6 µM (active) and 19.3 µM (active) and 29.8 µM (active) in assay [4]; 2.42 µM (active) and inactive in assay [6]; 21.6 µM (active) and 9.69 µM (active) in assay [9]; 12.1 µM (active) and 21.7 µM (active) in assay [12]; 30.8 µM (active) and 21.9 µM (active) and 19 µM (active) in assay [14]. Besides, in [15], the Potency was 24.5 µM (active) and 43.6 µM (active) and 23.9 µM (active). Moreover, the molecule was called inactive in [7] and in [8].

These data come from PubChem BioAssay (Tox21).
